Unmarked numbers belong to inactive results. No rule for the calls is given here.
test system: HIV-1 nucleocapsid protein NCp7 (binding to TG oligonucleotide); assay: HIV Nucleocapsid (AID 346); conditions: HIV-1 NC / fluorescein-TGTGTGTG probe, fluorescence polarization;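 also: potency is for inhibitors that block NC binding and lower polarization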
Method in brief: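 Fluorescence polarization binding of 100 nM HIV-1 NC to 10 nM fluorescein-labelled TG4xF oligonucleotide. Buffer was Hepes pH 7.5 with 250mM NaCl, 1uM ZnCl2, TCEP and 2-mercaptoethanol. Compounds were incubated 1 hr at room temperature before the read.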
Potency is read from the fitted curve at half-maximal effect.

SMILES	Potency
N#CCCn1c(=O)c(-c2ccc(Cl)cc2)nc2cnc(Oc3cccc(Cl)c3)nc21	> 4 µM
COc1ccc(-n2c(=O)c(C)nc3cnc(Nc4cccc(OC)c4)nc32)cc1	> 20 µM
COC(=O)N1CCC[C@@]2(CCN(c3ccccn3)C2)C1	> 20 µM
O=C(Nc1cccc(F)c1)N1CC[C@@]2(CCCNC2)C1	> 20 µM
COc1ccc(-c2nc3cnc(OC)nc3n(C[C@H]3CCCO3)c2=O)cc1	> 20 µM
c1csc(CNc2ncnc3ccc(-c4ccc5c(c4)OCO5)cc23)c1	> 20 µM
O=C(c1ccco1)N1CCC2(CCCN(c3ncccn3)C2)CC1	> 20 µM
COc1cccc(Cn2c(=O)c(CCc3ccccc3)nc3cnc(N4CCOCC4)nc32)c1	> 20 µM
CC(C)CN1CCC2(CC1)CCN(C(=O)c1cccc(F)c1)CC2	> 20 µM
CN(C)c1ncnc2ccc(-c3ccc4c(c3)OCO4)cc12	> 20 µM
COCCn1c(=O)c(-c2ccc(Cl)cc2)nc2cnc(Nc3ccccc3)nc21	> 20 µM
CC(C)NC(=O)N1CC[C@@]2(CCCN(C(=O)Oc3ccccc3)C2)C1	> 20 µM
N#Cc1ccc(CN2CC3(CCN(C(=O)c4cccc(F)c4)CC3)C2)cc1	> 20 µM
CC(C)CN1CC2(CCN(S(=O)(=O)c3ccccc3)CC2)C1	> 20 µM
O=c1c(-c2cccs2)nc2cncnc2n1Cc1ccccc1	> 20 µM
O=c1c(-c2ccc(F)cc2)nc2cnc(N3CCOCC3)nc2n1CCc1ccccc1	> 20 µM
COc1ccc(-c2nc3cnc(N4CCOCC4)nc3n(-c3ccc(OC)cc3)c2=O)cc1	> 20 µM
Cc1nc2cnc(Nc3ccccc3)nc2n(CCc2ccccc2)c1=O	> 20 µM
CC(C)NC(=O)N1CC2(CCN(C(=O)c3cccn3C)CC2)C1	> 20 µM
FC(F)(F)c1ccccc1-c1nc(NCc2cccs2)c2ccccc2n1	> 20 µM

SMILES	Potency
CC(=O)N1CCC2(CCCN(c3cccc(-c4ccccc4)c3)C2)CC1	> 20 µM
Cc1noc(C)c1-c1cncnc1-n1ccnc1	> 20 µM
COc1ccccc1-c1nc(N2CCN(C)CC2)c2ccccc2n1	> 20 µM
CC(C)NC(=O)N1CC2(CCN(S(=O)(=O)c3ccccc3)CC2)C1	> 20 µM
CC(C)NC(=O)N1CCC2(CC1)CCN(C(=O)c1ccco1)CC2	> 20 µM
COCCn1c(=O)c(-c2ccc(OC)cc2)nc2cnc(Oc3cccc(Cl)c3)nc21	> 20 µM
COCC(=O)N1CCC2(CC1)CCN(C(c1ccccc1)c1ccccc1)CC2	> 20 µM
COc1ccc(CNc2ncncc2-c2ccc(N(C)C)cc2)c(OC)c1	> 20 µM
COc1ccc(-c2nc3cnc(N4CCOCC4)nc3n(-c3ccccc3)c2=O)cc1	> 20 µM
COc1ncc2nc(CCc3ccccc3)c(=O)n(CCc3ccccc3)c2n1	> 20 µM
Cc1nc2cnc(N3CCOCC3)nc2n(Cc2ccc(F)cc2)c1=O	> 20 µM
Cn1c(=O)c(-c2cc(F)cc(F)c2)nc2cnc(N3CCNCC3)nc21	> 20 µM
O=c1c(-c2ccc(F)cc2)nc2cnc(Oc3ccccc3)nc2n1Cc1cccs1	> 20 µM
COc1ccc(C(=O)N2CCC3(CCN(Cc4cc(C(F)(F)F)cc(C(F)(F)F)c4)CC3)CC2)cc1	> 20 µM
COc1ccc(C(=O)N2CCC3(CC2)CN(c2ccccc2)C3)cc1	> 20 µM
O=c1c(-c2cccs2)nc2cnc(Oc3cccc(Cl)c3)nc2n1C1CC1	> 20 µM
COc1ccc(CNc2ncncc2-c2ccccc2OC)c(OC)c1	> 20 µM
CNc1ncnc2ccc(-c3ccccc3C)cc12	> 20 µM
COCCn1c(=O)c(-c2cn(C)c3ccccc23)nc2cnc(Oc3ccccc3)nc21	> 20 µM

Reference: PubChem BioAssay (NCATS)
